GALR2 agonist = agonists of human galanin receptor 2 (GALR2) | GALR2-expressing cells, agonist activation read-out | activation, % (concentration not given with the values) | hit rate 0.48% among 140,000 | AID 803; in the data active = activation above about 5%, passing the limit was not always enough
Target sequence (O43603 whole entry, looked up): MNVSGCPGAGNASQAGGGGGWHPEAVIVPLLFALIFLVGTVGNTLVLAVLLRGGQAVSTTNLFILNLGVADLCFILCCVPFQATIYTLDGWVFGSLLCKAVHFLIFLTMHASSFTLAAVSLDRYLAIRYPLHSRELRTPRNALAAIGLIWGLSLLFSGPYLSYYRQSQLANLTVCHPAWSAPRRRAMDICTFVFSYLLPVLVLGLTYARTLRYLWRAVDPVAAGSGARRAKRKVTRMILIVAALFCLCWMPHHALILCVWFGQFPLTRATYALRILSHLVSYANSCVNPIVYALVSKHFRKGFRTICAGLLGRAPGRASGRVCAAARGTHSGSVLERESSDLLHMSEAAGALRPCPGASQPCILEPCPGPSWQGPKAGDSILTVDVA
GALR2 blocker = blocks the human galanin receptor 2; inhibition, % at 4 µM; GALR2-expressing cells, antagonist mode; hit rate 0.39% among 140,000; O43603; in the data active = inhibition above about 27%;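 also: cells stimulated with galanin 1-16 at roughly its EC80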
S1P2 antag = antagonists of human S1P2 receptor; cell-based S1P2 antagonist assay, inhibition at 5 uM; inhibition, % at 5 µM; AID 736; O95136; hit rate 0.21% among 97,000; in the data active = inhibition above about 45%;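 also: CRE beta-lactamase reporter cells expressing human S1P2 stimulated with S1P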
S1P2 agonist = activates the human S1P2 receptor; S1P2-expressing cell line, agonist reporter read-out; hit rate 0.46% among 97,000; activation, % at 4.5 µM; in the data active = activation above about 16%
Of the large screens only hits and unclear results are named; the others gave an inactive call. Hits are enriched below; roughly 1.1% of the tested compounds scored in any of these assays.

Cc1oc2cc3oc(=O)c4c(c3cc2c1C)CCC4	none
COc1cc2c(cc1OC)-c1cc(NC3CCCC3)nc(=O)n1CC2	S1P2 agonist 24.3
COc1ccc(C(C(=O)OC(C)CN(C)C)c2ccccc2)cc1 (stereo unspecified)	none
O=c1ccn(-c2cccc(C(F)(F)F)c2)nc1-c1ccn(-c2ccccc2F)n1	S1P2 agonist 18.6
CCCn1c(C)cc(C(=O)COC(=O)c2cc(S(=O)(=O)NCC(C)C)c(Cl)cc2Cl)c1C	S1P2 agonist 28.7
COc1ccc(N2C(=O)C3CCCN3C2c2cccc(F)c2)cc1Cl (stereo unspecified)	none
COc1ccc(/C=C/C(=O)OCC(=O)NCc2ccco2)cc1OC	none (no result: S1P2 antag, S1P2 agonist)
N#Cc1ccc(CSc2ncnc3c2cnn3Cc2ccccc2)cc1	none
O=C(Nc1ncc(S(=O)(=O)c2ccc([N+](=O)[O-])cc2)s1)c1cccc2ccccc12	none (no result: S1P2 antag, S1P2 agonist)
COc1ccccc1OCC(=O)c1[nH]c(C)c(C(C)=O)c1C	S1P2 antag 50.6
COc1cc2c(cc1OC)C(CC#N)=NC(C)(C)C2	S1P2 agonist 17.8
CC(=O)N1CCC2(CC1)C(C#N)=C(N)Oc1n[nH]c(C)c12	none (no result: S1P2 antag, S1P2 agonist)
Nc1nc(Cl)cc(N2CCC(c3cc(-c4ccc(Cl)cc4)n[nH]3)CC2)n1	S1P2 antag 81.6
CCN1CCCC1CNC(=O)Cn1cnc2sc(C)c(S(=O)(=O)N3CCC(C)CC3)c2c1=O (stereo unspecified)	none
CCOC(=O)N1CCN(C(=O)c2cccc(OC)c2OC)CC1	none
Nc1nnc(-c2cc3ccccc3oc2=O)s1	none
COC(=O)c1ccc(N2CCN(S(=O)(=O)c3ccc(C)cc3)CC2)c([N+](=O)[O-])c1	none
Cc1cc(NC(=O)C2CC(=O)N(c3ccccc3)C2)no1 (stereo unspecified)	none (no result: S1P2 antag, S1P2 agonist)
CCOC(=O)N1CCN(C(=O)c2cnc(Nc3ccccc3OC)c3ccccc23)CC1	GALR2 agonist 7.0 (no result: S1P2 antag, S1P2 agonist)
COc1ccccc1C1CN(c2ccccc2)N=C1c1cccs1 (stereo unspecified)	GALR2 agonist 60.8, S1P2 agonist 33.4
Cc1cc2nn(-c3cccc4ccccc34)nc2cc1N	none
COc1cc2c(cc1OC)-c1cc(OCc3ccccc3Cl)nc(=O)n1CC2	S1P2 agonist 29.2
COc1cc2c(cc1OC)C(c1cc3ccccc3oc1=O)=NC(C)(C)C2	S1P2 agonist 32.8
Cc1cc(=O)oc2cc3c(cc12)OCCN3	GALR2 agonist 10.2, S1P2 agonist 45.8
COc1cccc(C2CN(c3ccc(F)cc3F)N=C2c2cccs2)c1OC (stereo unspecified)	GALR2 agonist 40.6, S1P2 agonist 44.1
CCCc1cc(=O)oc2cc(OCC(=O)OC)cc(OCC(=O)OC)c12	none
CC(C)CNS(=O)(=O)c1ccc(S(=O)(=O)N2CCN(CCC#N)CC2)cc1	none (no result: S1P2 antag, S1P2 agonist)
O=C(NC(Nc1ncc(S(=O)(=O)c2ccc([N+](=O)[O-])cc2)s1)(C(F)(F)F)C(F)(F)F)c1ccc(Cl)cc1	S1P2 antag 47.1
O=C(Nc1ccc2c(c1)OCCO2)C1CCN(C(=O)c2ccccc2)CC1	S1P2 agonist 23.7
Cc1ccc(-c2nc(N/N=C/c3ccccc3[N+](=O)[O-])c3ccccc3n2)cc1	none
COC(=O)[C@H]1CCCN1C(=O)Nc1cccc(Oc2c(F)c(F)c(F)c(F)c2F)c1	GALR2 agonist 14.2
Cc1nc(SCC(=O)N2CCc3ccccc32)n[nH]1	none
Cc1ccc(S(=O)(=O)NCCCCCC(=O)Nc2cccc(C)c2)cc1	none (no result: S1P2 antag, S1P2 agonist)
Cc1ccc(CCNC(=O)c2ccc(CS(=O)(=O)Cc3ccccc3F)o2)cc1	none
CCOc1ccc(Br)cc1S(=O)(=O)Nc1ccc(C(=O)Nc2ccc(C)cc2)cc1	none (no result: S1P2 antag, S1P2 agonist)
CCCCCCc1cc2cc(C(=O)NC)c(=N)oc2cc1O	none
CN(C)CC(C(=O)c1ccccc1)c1ccccc1 (stereo unspecified)	GALR2 blocker 41.9 (no result: S1P2 antag, S1P2 agonist)
COc1ccc(-n2ccc(-c3nn(-c4cccc(C(F)(F)F)c4)ccc3=O)n2)cc1	S1P2 agonist 18.1
Cc1cc(=O)oc2cc3c(cc12)OCCO3	none (no result: S1P2 antag, S1P2 agonist)
CCOC(=O)C1=C(C)NC(SCC(=O)Nc2nc(C)cs2)=C(C#N)C1c1cccs1 (stereo unspecified)	GALR2 agonist 21.8, S1P2 agonist 19.8
CCOC(=O)CS(=O)(=O)c1nc(-c2ccccc2)cc(C(F)(F)F)n1	GALR2 blocker 59.1
Cc1ccc2nc(NNC(=O)c3ccc(S(=O)(=O)N4CCc5ccccc5C4)cc3)sc2c1	none (no result: S1P2 antag, S1P2 agonist)
Cc1ccc(-n2ncc3c(N4CCN(c5ccccc5)CC4)ncnc32)c(C)c1	S1P2 antag 60.1
CC1(C)CC(CC(=O)Nc2nccs2)(c2ccccc2)CCO1 (stereo unspecified)	none (no result: S1P2 antag, S1P2 agonist)
COC(=O)C1C(O)=C(C=NCC(C)N=CC2=C(O)C(C(=O)OC)C(C)(C)CC2=O)C(=O)CC1(C)C (stereo unspecified)	none
